# Source: PubChem (National Center for Advancing Translational Sciences (NCATS))
# SW480 rereplic: induces DNA re-replication in SW480 colon adenocarcinoma cells; 1.8% of 340,000 active; AID 624297; Potency, µM (series often up to 46.1 µM), without a hit: top-dose re-replication activation, most hits filed as activators; SW480 DNA re-replication, Hoechst DNA content imaging, 48 h; also: potency is read from the fitted curve at half-maximal effect; % of control where 0% means no effect; nearly all actives have a fitted effect of over 55% in size
#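 Treated cells incubate 48 hr (37 C, 5% CO2), are stained 40 min with Hoechst, and nuclear fluorescence is enumerated; a rise in nuclei with high DNA signal marks re-replication.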
# ATXN2 expr inh: reduces ATXN2 reporter expression in HEK-293 cells; Potency, µM (titrated, usually from 57 µM), for the others: top-dose activity change, negative = inhibition, most hits filed as inhibitors; 0.72% of 360,000 active; HEK-293 ATXN2-luciferase reporter, luminescence, 24 h; also: potency is read from the fitted curve at half-maximal effect; % is scaled to controls: 0 for no effect and ±100 for the full control effect; nearly all actives have a fitted effect of over 55% in size
#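 qHTS (up to 57 uM final) was run with 24 h compound exposure of reporter cells at 37 °C. Each well was multiplexed: SteadyGlo luminescence measured ATXN2-luciferase expression after a fluorogenic Gly-Phe-AFC viability readout (25 uM final).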
# MCF10A rereplic: DNA re-replication induction in MCF 10a cells. Potency, µM (top dose mostly 46.1 µM), for the others: at the top dose activity, positive = re-replication, hits mostly activators. AID 624296. MCF 10A DNA re-replication, Hoechst nuclear intensity, 48 h. 2.9% of 350,000 active; also: potency is read from the fitted curve at half-maximal effect; % of control where 0% means no effect; nearly all actives have a fitted effect of over 50% in size
# PINK1 expr mod: modulators of PINK1 expression. PINK1 immunofluorescence, high-content cytometry, 24 h. Potency, µM (doses to about 76.6 µM), for the others: at the highest dose activation (PINK1 increase), hits mostly activators. 0.2% of 410,000 active. AID 624263; active = well fitted activation curve with a large enough effect; inconclusive = small, poorly fitted or top-dose-only effect; cell line not stated here; also: potency is read from the fitted curve at half-maximal effect; % of control where 0% means no effect; nearly all actives have a fitted effect of over 65% in size
#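 Fluorescence from anti-PINK1 antibody, together with nuclear and cell stains, was scanned on a laser-scanning cytometer. Before staining, stable-line cells were incubated 24 hours with compounds at 5 concentrations; primary antibody 12 h at 10 degrees C.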
# S2 tox: cell viability loss in ATXN counter-screen; S2 cells (HEK-293 line with an ATXN2-luciferase reporter) viability, CellTiter-Fluor protease fluorescence, 24 h; Potency, µM (titrated, usually from 56.7 µM), actives largely listed as cytotoxic; 0.49% of 400,000 active; AID 651635; also: potency is read from the fitted curve at half-maximal effect; nearly all actives have a fitted effect of over 40% in size
# IL1B secr inh: inhibitors of inflammasome signaling (IL-1 beta secretion); THP-1 LPS/ATP IL-1B secretion, AlphaLISA, 16 h; active compounds read low; activity change, % at 57.5 µM; 4.7% of 360,000 active; AID 743279; in the data active = activity change below about -50%; inconclusive = mostly about -30% to -49%; also: % is scaled to controls: 0 for no effect and ±100 for the full control effect
#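 THP-1 cells pretreated 1 hr with compounds (up to 57.5 uM final), then stimulated with LPS (250 ng/mL final) plus ATP (1.25 mM final); secreted IL-1B measured by AlphaLISA after 16 hr, decreased signal indicating inhibition.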
# Active calls of the source: *; i = inactive; ? = inconclusive; . = no result given; ! = not confirmed by another sample; [ ] = remark or other dose. An excerpt weighted towards active compounds, which were near 7.1% of everything screened. Unless noted, calls follow the shape of the dose curve; as a rule, active = well fitted curve in the direction sought with a large enough effect; inconclusive = small, poorly fitted or top-dose-only effect, or another doubt; inactive = no such curve, though single readings can be large; an effect the other way counts as inactive or inconclusive.
SMILES,SW480 rereplic,ATXN2 expr inh,MCF10A rereplic,PINK1 expr mod,S2 tox,IL1B secr inh
CCCc1c(-c2ccc(F)cc2)ncn1CCc1ccccc1OC,.,?,.,4%,?,-6
Cc1c(Cl)cccc1N=Cc1ccc([N+](=O)[O-])s1,?,?,?,6%[38.3 µM],?,-102*
CN(C)C(CNC(C(=O)Nc1ccc([N+](=O)[O-])cc1Br)c1ccccc1)c1ccccc1 (configuration not stated),18%,-2%,4%,8%,i,-73*
N#C/C(=C/c1ccc(-c2ccc(Br)cc2)o1)C(=O)NC1CCCCC1,?,-7%,18µM*,8%,.,-55*
CSc1n[nH]c2nc3c(c(=O)n12)C1(CCCCC1)Cc1ccccc1-3,?,-6%,?,1%,i,26
Cc1cccc(Nc2nc(N3CCOCC3)nc(N3CCOCC3)n2)c1,28%,-29%,5%,3%,i,-76*
CCOC(=O)c1cc2c(=Cc3ccc(N(C)C)cc3)c3ccccc3n2[n+]1C,?,?,25%,-5%,.,-101*
COc1ccc(CCNC(=O)c2cc3c(=O)n4ccccc4nc3n(CCCN3CCOCC3)c2=N)cc1,8.2µM*,-38%,?,3%,i,-28
Cc1ccc(NC2=C(N3CCCCC3)C(=O)c3ccccc3C2=O)cc1,2.9µM*,?,5.8µM*,.,?,-68*
CCOc1ccc(C(=O)Nc2cccc(-c3nc4cccnc4s3)c2C)cc1OCC,.,.,.,2%,.,.
Cc1ccc2c(c1)[nH]c1c(N3CCN(Cc4ccccc4)CC3)ncnc12,?,8.9µM*,?,.,.,-98*
CCN1C(=O)C(CC(=O)Nc2ccc(OC)cc2)N(CCc2ccc(F)cc2)C1=S (configuration not stated),11%,?,?,?,i,-64*
COc1cc(NC(=O)CSc2nc3ccccc3nc2Cc2ccccc2OC)cc(OC)c1,.,.,.,6%,.,.
CC1(C)[C@@H](O)CC[C@]2(C)[C@H]3C(=O)C=C4[C@@H]5C[C@@](C)(C(=O)O)CC[C@]5(C)CC[C@@]4(C)[C@]3(C)CC[C@@H]12,-11%,9%,-37%,2%,i,9
O=C(/C=C/c1ccccc1)CCN1CCOCC1,8.2µM*,?,?,0%,?,-84*
COc1ccc(C)cc1NC(=O)C(=O)NCC(c1cccnc1)N1CCc2ccccc21 (configuration not stated),.,.,.,0%,.,.
NC(Cc1ccc(Cl)cc1)c1csc(Nc2nccc(C(F)(F)F)n2)n1 (configuration not stated),.,?,.,-1%,i,-56*
O=C(Nc1ccc(Cl)c(Cl)c1)Nc1nnc(CSc2ccccc2)s1,?,?,?,10µM*,?,?
COc1ccc(OC)c(-c2nnc3n2N=C(c2ccc(OC(F)F)c(OCC4CC4)c2)CS3)c1,?,?,?,5%,?,.
CCC1(C2CCN(Cc3ccc(C)s3)CC2)NC(=O)N(CC2COc3ccccc3O2)C1=O (configuration not stated),.,.,.,-1%,i,.
COc1cccc(C2(CC(=O)N3CCN(c4nonc4C)CC3)CC(=O)N(C3CCCC3)C2=O)c1 (configuration not stated),.,.,.,0%,i,.
CN(CC(=O)NC(=O)NCc1ccco1)Cc1nc2ccccc2c(=O)[nH]1,5.2µM*,3%,?,7%[38.3 µM],i,0
COc1cc2c(NC3CCN(C)CC3)nc(N3CCCN(C)CC3)nc2cc1OCCCN1CCCCC1,.,.,.,-1%,.,.
Cc1ccc(C(=O)NNc2c3ccccc3nc3ccccc23)cc1,2%,-1%,9%,4%,?,-98*
Cc1cc(Br)ccc1NC(=O)CN(C)C(=O)C1CCN(c2ncnc3sc(C)c(C)c23)CC1,?,?,?,-6%,?,-56*
SMILES,SW480 rereplic,ATXN2 expr inh,MCF10A rereplic,PINK1 expr mod,S2 tox,IL1B secr inh
COc1cccc(C(=O)N(Cc2cccnc2)c2nc3c(OC)ccc(C)c3s2)c1OC,.,.,.,-1%,.,.
COc1cccc(C(=O)Nc2ccc(-n3nncc3-c3ccccc3)cc2)c1OC,.,.,.,4%,.,.
CC1=NN(c2nc(N)nc(/C(C#N)=C/c3ccc([N+](=O)[O-])o3)n2)C(C)(C)C1,8.2µM*,?,3.3µM*,?,?,-16
O=C(c1ccccc1Br)N1CCn2c1nc1ccccc12,-15%,-18%,3.7µM*,2%,i,-5
O=C1Nc2cc(C(=O)NCCN3CCCCCC3)ccc2S/C1=C/c1ccccc1F,.,.,.,-2%,?,-102*
CC(=O)Nc1cccc(-c2csc(Nc3cc(C)ccn3)n2)c1,-6%,?,0%,.,.,-96*
CCOC(=O)c1c(NC(NC(=O)C(C)C)C(Cl)(Cl)Cl)sc2c1CCC2 (configuration not stated),?,-21%,23µM*,?,i,1
CCCCc1ccc(NC(=O)CSc2nc(=O)n(CCN3CCOCC3)c3c2CCC3)cc1,-4%,0%,20%,1%,i,-70*
COc1ccc(/C(N)=N/OC(=O)N2CCOCC2)cc1,?,?,21µM*,9%,?,0
CCCCN(CC)Cc1ccc(CNC(=S)Nc2c(C)cc(C)cc2C)o1,-7%,-13%,13%,3%,?,0
CSc1cccc(NC(=O)C2CCCN(S(=O)(=O)c3ccc(F)cc3)C2)c1 (configuration not stated),2%,-20%,16%,-3%,i,-15
CC1CCN(c2ccccc2NC(=O)c2ccc([N+](=O)[O-])o2)CC1,0%,2%,1%,4%,i,32
CC(C)(C)c1ccc(C(O)c2ncc(-c3ccc(F)cc3)[nH]2)cc1 (configuration not stated),.,?,.,27%,?,-67*
O=C(c1ccncc1)N1CCC2(CCC(CNC(=O)C3(N4CCOCC4)CCCCC3)O2)CC1 (configuration not stated),.,.,.,1%,i,.
CCOc1ccccc1CNC(=O)c1ccc(Cn2c(SCc3ccccc3)nc3cccnc32)cc1,.,.,.,-1%,.,.
CCC1CN(CC(=O)N(C)Cc2nc3ccccc3[nH]2)Cc2cc(OC)ccc2O1 (configuration not stated),.,.,.,0%,i,.
Cc1nnsc1S(=O)c1ccc(Cl)c(Cl)c1 (configuration not stated),?,.,?,-1%,i,-62*
CCN(CC)CCNC(=O)C1CCN(c2cc(C)nc3c(-c4ccc(Cl)cc4)c(C)nn23)CC1,.,-11%,.,-1%,i,.
CCCCCCCCCCCCCCCC(=O)OC[C@H](O)[C@H]1OC[C@@H](O)[C@@H]1O,-1%,.,2%,.,.,.
Cc1cc(N2CCCC2=O)cc(C)c1S(=O)(=O)NCCOc1ccc(C(C)(C)C)cc1,17%,-13%,?,-1%,i,-54*
O=C(NCc1ccccc1Br)c1ccc(-n2cnc3cccnc32)cc1,.,.,.,2%,.,.
CN(C)CCCN(C(=O)CCSc1ccccc1)c1nc2cc3c(cc2s1)OCO3,30%,?,?,-2%,?,-104*
CCc1cccc(CC)c1-n1c(SCC(=O)N2CCc3ccccc3C2)nnc1-c1cccnc1,0%,?,24%,9%,i,-58*
CCOC(=O)Nc1sc2c(c1C(=O)OCC)CCC2,1%,0%,11%,3%[38.3 µM],i,-6
